# This is part of a sample that, as a whole, favours compounds with a hit. Of some 83,000 tested, about 20% had one in any assay.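 How to read the values: 0–100, growth inhibition (40 = 60% inhibited); 0, no net growth; -100 to 0, cell death (-40 = 40% of starting cells died; -100 = all dead).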 Unmarked numbers belong to inactive results. Calls of active or inactive are those of the source. Rule for the calls: active = growth percent below 10; inactive = the rest.
# Columns and labels:
# Assay in all cases: NCI-60 one-dose screen, 48 h (100 = growth as untreated, 0 = no growth, -100 = all killed)
# Settings in all cases: 10 µM unless noted
# [1] = tested on: DU-145 prostate
# [2] = tested on: K-562 leukemia
# [3] = tested on: MALME-3M melanoma
# [4] = tested on: MDA-MB-231 breast
# [5] = tested on: RXF 393 renal
# [6] = tested on: SF-268 CNS
# [7] = tested on: SF-295 CNS
# [8] = tested on: SF-539 CNS
# [9] = tested on: UACC-257 melanoma
# [10] = tested on: M14 melanoma
# [11] = tested on: HCT-15 colon
# [12] = tested on: HT29 colon
# [13] = tested on: SNB-75 CNS
# [14] = tested on: SNB-19 CNS
# [15] = tested on: U251 CNS
# [16] = tested on: PC-3 prostate
# [17] = tested on: SK-MEL-5 melanoma
# [18] = tested on: UACC-62 melanoma
# [19] = tested on: LOX IMVI melanoma
# [20] = tested on: SK-MEL-28 melanoma
Compound,growth [1],growth [2],growth [3],growth [4],growth [5],growth [6],growth [7],growth [8],growth [9],growth [10],growth [11],growth [12],growth [13],growth [14],growth [15],growth [16],growth [17],growth [18],growth [19],growth [20]
O=C(Nc1ncc(Cc2ccccc2Cl)s1)c1cccs1,82.6%,16.9%,69.1%,88.7%,82.2%,76.4%,65.2%,95.8%,92.6%,62.3%,32%,43.6%,89.6%,82.9%,60.8%,64%,73.3%,45.9%,62.5%,85.2%
CCOC(=O)C1=C(C)N=C2SC=C(c3ccccc3)N2[C@H]1c1cn[nH]c1-c1ccc(Cl)cc1,64.6%,40.5%,-27.9% (active),41.9%,61.2%,44.8%,41%,44.4%,52.6%,47.7%,24.6%,36.8%,73.8%,59.2%,31.2%,34.7%,49.7%,36.2%,5.54% (active),75.2%
O=C(CSc1nc2ccc([N+](=O)[O-])cc2[nH]1)Nc1ccc(Br)cc1,62.2%,26.9%,40.9%,67.7%,85.5%,65.5%,56.5%,70.5%,37.7%,50.1%,56.1%,75.1%,61.6%,65.6%,36.3%,44.1%,26.3%,20.8%,63.5%,54.5%
COc1ccc(C(O)c2cc3c(N)c(C(=O)Nc4cccc(Cl)c4)sc3nc2C)cc1 (stereo not given),8.86% (active),10.7%,41%,20.2%,-10.9% (active),28.9%,9.76% (active),2.14% (active),47.1%,21.3%,11.6%,8.32% (active),31.2%,28.3%,23.6%,27.3%,-16.9% (active),27.5%,30.7%,65.8%
CCN(CC)c1ccc(N2C(=O)/C(=C/c3cccs3)SC2=S)cc1,100%,94%,84.2%,91.3%,98.3%,92.1%,99.6%,94.3%,80.6%,95.4%,102%,101%,93.9%,94.6%,89.1%,64.1%,93.8%,80.8%,88.8%,97.6%
CCCCSCC(=O)c1ccccc1,103%,97.3%,89.6%,102%,114%,97.1%,105%,98.4%,80.9%,99.4%,104%,92.2%,82.3%,98.1%,97.3%,81.5%,102%,102%,101%,108%
CC[C@H](C)[C@H](NC(=O)[C@H](CCCNC(=N)N)NC(=O)[C@H](Cc1c[nH]c2ccccc12)NC(=O)[C@@H](NC(=O)[C@H](CCCCN)NC(=O)[C@H](CCCCN)NC(=O)[C@@H](NC(=O)[C@@H](NC(=O)[C@@H](NC(=O)[C@H](CCCCN)NC(=O)[C@H](Cc1ccccc1)NC(=O)[C@H](CCCCN)NC(=O)[C@H](CCCCN)NC(=O)[C@H](Cc1ccccc1)NC(=O)[C@@H](NC(=O)[C@@H](N)CCCCN)[C@@H](C)CC)[C@@H](C)O)[C@@H](C)CC)[C@@H](C)CC)C(C)C)C(=O)N[C@@H](Cc1ccccc1)C(=O)NCC(=O)N[C@@H](CCCNC(=N)N)C(=O)N[C@@H](Cc1ccccc1)C(N)=O,-64.4% (active),4.14% (active),-64.4% (active),-70.6% (active),-2.96% (active),-23.2% (active),-34.1% (active),-69.8% (active),47.3%,-18.4% (active),-43% (active),-35.7% (active),-34% (active),-35.9% (active),-44.1% (active),-25.9% (active),3.57% (active),-65.7% (active),-11% (active),-31.7% (active)
C=CCOC(=O)C1=C(C)NC(=O)NC1c1c(Cl)n(C)c2ccccc12 (stereo not given),107%,106%,105%,96%,100%,95.4%,99.4%,93.5%,99.4%,95.3%,99.8%,110%,97.8%,94%,96.3%,89.2%,102%,90.3%,102%,99.6%
CCCCCCCCn1ccc2cc(NC(=O)Cn3cc(CN4CCC(C)CC4)nn3)ccc21,42.3%,-25.6% (active),-70.5% (active),9.71% (active),24.8%,32.8%,-74.3% (active),11.5%,-35.8% (active),-65.2% (active),-32.2% (active),-66.9% (active),79.1%,-34.8% (active),-57.6% (active),43%,-23% (active),-77.8% (active),-85.3% (active),-86.9% (active)
O=C1CC2C=CCN2C=C1NC(=O)C1CCCCC1 (stereo not given),98.9%,99.9%,78%,108%,104%,95.5%,98.5%,98.4%,97.8%,114%,98%,97.7%,87.3%,111%,97.9%,94.8%,102%,108%,96.9%,107%
COC(=O)/C=C1/SC(=Nc2cccc(Cl)c2)N(CCc2c[nH]c3ccc(O)cc23)C1=O,14.4%,5.71% (active),42.6%,29.1%,10.7%,25.3%,64.2%,0.787% (active),31.9%,13%,-11.6% (active),49.2%,38.7%,14.3%,4.91% (active),9.39% (active),41.4%,13.8%,-39.2% (active),17.4%
CCCCn1sc(=O)n(Cc2ccc(CNC(=O)OCc3ccc4c(Cl)cc(Cl)c(O)c4n3)cc2)c1=O,58.5%,42.9%,73%,84.4%,74.3%,67.1%,34.5%,78%,97.6%,60.7%,19%,101%,81.1%,52.5%,41.1%,58.5%,59.5%,47.9%,46%,69.2%
O=C1OCC2=C1C(c1cccc(F)c1)c1cc3c(cc1N2CCO)OCO3 (stereo not given),30.5%,9.79% (active),52.7%,49.9%,32.6%,38.7%,1.9% (active),2.82% (active),75.5%,12.6%,22.1%,5.77% (active),16.9%,32.9%,21.7%,25.1%,22.8%,47.2%,34.9%,59.5%
COC(=O)c1c2c(c(C)[n+]([O-])c1C)C(=O)C=CC2=O,-78.6% (active),10.5%,-87.8% (active),0.888% (active),-76.2% (active),-0.514% (active),19%,-98.2% (active),-80.8% (active),-82.8% (active),-64.8% (active),0.769% (active),-49.1% (active),-23.8% (active),-40.8% (active),3.6% (active),-98.5% (active),-72.8% (active),-86% (active),-82.9% (active)
O=C(N/N=C/c1ccc(Cl)cc1Cl)c1ccc2nc(-c3ccc(Cl)cc3)[nH]c2c1,30.5%,8.67% (active),-58.7% (active),9.48% (active),18.9%,38%,-49.3% (active),37.1%,31.7%,19.7%,4.69% (active),1.67% (active),98.4%,4.35% (active),-15.2% (active),-24.9% (active),36.2%,16.8%,-55.9% (active),-9.23% (active)

# Source: PubChem BioAssay (NCI)
